In PubChem BioAssay (EPA / NIEHS):
“And” between values parts separate entries of the source, which are not always exact repeats. Identical values can stand only once. Results filed as inconclusive are left out. The source made the active and inactive calls. Rule for the calls, unless noted: active = hit-call score of the fitted dose curve at least 0.9, where 1 is the maximum; inactive = score below 0.9.

Tests used:
[1] = CCTE_Shafer_MEA_dev_mutual_information_norm: CCTE's Neural Network Formation Assay for Mutual Information Normalization, Shafer Lab (AID 2284091);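 for AC50: mutual information between electrodes summarised as area under curve across four recording days; potency is for a decrease in mutual information relative to DMSO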
Method in brief: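 Shared information across electrodes, tracked on days 5, 7, 9 and 12 of network development and collapsed as trapezoidal area under the curve. Rat cortical cultures were treated continuously from plating, with treatment renewed at feeds on DIV 5 and 9; DMSO baseline, negative-direction fit.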

[2] = CCTE_Shafer_MEA_dev_correlation_coefficient_mean: CCTE's Neural Network Formation Assay for Mean Correlation Coefficient, Shafer Lab (AID 2284093);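 for AC50: well mean pairwise spike train correlation integrated as AUC over recording days 5 to 12; potency fitted for loss of correlation relative to DMSO vehicle wells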
Method in brief: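 Primary rat cortical neurons on PEI-coated 48-well MEA plates (16 electrodes/well) were exposed from plating day 0 through DIV12, with compound renewed at DIV5 and 9. Pairwise spike correlations were averaged per well; trapezoidal AUC across DIV5, 7, 9, 12.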

[3] = IUF_NPC1b_proliferation_BrdU_72hr: Leibniz Research Institute for Environmental Medicine (IUF) 72-hour Neural Progenitor Cell Bromodeoxyuridine (BrdU) Proliferation Assay (NPC1b) (AID 2284207)
Method in brief: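 Human fetal cortex-derived (GW 16-19) neural progenitor spheres, 0.25-0.35 mm, one per well in EGF/FGF proliferation medium, exposed to compound for 72 h at 37C, pH 7.2-7.6. BrdU incorporation over the final 16 h read by luminescence ELISA, relative to DMSO.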

[4] = IUF_NPC1a_proliferation_area_72hr: Leibniz Research Institute for Environmental Medicine (IUF) 72-hour Neural Progenitor Cell Proliferation Area Assay (NPC1a) (AID 2284208)
Method in brief: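 Single 0.25–0.35 mm human fetal neural progenitor spheres in proliferation medium with EGF and FGF, exposed 72 h from plating without renewal at 37C, pH 7.2-7.6. Sphere area growth measured by automated phase-contrast imaging, relative to DMSO.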

[5] = IUF_NPC1_viability_72hr: Viability Assessment at 72 hours in the Leibniz Research Institute for Environmental Medicine (IUF) Neural Progenitor Cell Proliferation Assay (NPC1) (AID 2284209)
Method in brief: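 Alamar blue fluorescence (RFU) after 72 h exposure, normalized to DMSO baseline. hNPC spheres from GW 16-19 fetal cortex, single sphere per well in growth-factor medium; no compound renewal.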

[6] = CCTE_Mundy_HCI_Cortical_Synap_Neur_Matur_NeuriteSpotCountPerNeuriteLength: CCTE's Synaptogenesis and Neurite Maturation Assay in rat cortical cells for Neurite Spot Count per Neurite Length, Mundy Lab (AID 2284210)
Method in brief: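 Synaptophysin spots per unit neurite length, measured by automated imaging of MAP2/synaptophysin/Hoechst-stained neurons. Cultures from rat cortex received chemical at DIV 7 with media change through DIV 12; glial growth arrested by AraC at DIV 5; DMSO baseline.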

[7] = CCTE_Mundy_HCI_Cortical_NOG_NeuriteCount: CCTE's Neurite Outgrowth Assay in rat cortical cells for Neurite Count, Mundy Lab (AID 2284212);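 note: cells fixed about two days after chemical exposure began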
Method in brief: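 Rat cortical primary cells; compound added 2 h post-plating, 1/10 dilution of working solution. Anti-betaIII-tubulin/AF488 ICC; ArrayScan neurite count vs DMSO.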

[8] = CCTE_Mundy_HCI_Cortical_NOG_NeuriteLength: CCTE's Neurite Outgrowth Assay in rat cortical cells for Neurite Length, Mundy Lab (AID 2284213);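 for AC50: neurites imaged about 48 to 50 h after chemical exposure began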
Method in brief: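 First, rat primary cortical cells were plated and, 2 h later, given test chemical as a 1/10 dilution. Finally, βIII-tubulin immunostaining enabled automated imaging of neurite length.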

[9] = CCTE_Mundy_HCI_Cortical_Synap_Neur_Matur_NeuriteLength: CCTE's Synaptogenesis and Neurite Maturation Assay in rat cortical cells for Neurite Length, Mundy Lab (AID 2284214)
Method in brief: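 Read-out: high-content imaging of MAP2-labelled neurites, with synaptophysin and Hoechst co-stain, in rat cortical cultures fixed at DIV 12. Activity fitted in positive direction relative to DMSO baseline.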

[10] = CCTE_Mundy_HCI_Cortical_Synap_Neur_Matur_NeuriteSpotCountPerNeuron: CCTE's Synaptogenesis and Neurite Maturation Assay in rat cortical cells for Neurite Spot Count per Neuron Count, Mundy Lab (AID 2284215)
Method in brief: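 Rat primary cortical cultures given AraC at DIV 5, dosed from DIV 7 to DIV 12 with media change. Fixed, stained for MAP2, synaptophysin and Hoechst; neurite-associated synaptophysin puncta per neuron quantified by high-content imaging versus DMSO.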

[11] = CCTE_Mundy_HCI_Cortical_Synap_Neur_Matur_SynapseCount: CCTE's Synaptogenesis and Neurite Maturation Assay in rat cortical cells for Synapse Count, Mundy Lab (AID 2284218)
Method in brief: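 Read-out: synapse number per neuron, automated high-content imaging of fixed cells immunostained for MAP2 and synaptophysin plus Hoechst nuclei. Rat primary cortical cultures, AraC at DIV 5, chemical dosing DIV 7–12. Positive-direction fit relative to DMSO.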

[12] = CCTE_Mundy_HCI_Cortical_Synap_Neur_Matur_NeuriteCount: CCTE's Synaptogenesis and Neurite Maturation Assay in rat cortical cells for Neurite Count, Mundy Lab (AID 2284222)
Method in brief: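 Rat cortical neurons, 96-well; AraC DIV 5; chemical + media change DIV 7; end DIV 12. Fix PFA/Hoechst, anti-MAP2 + anti-synaptophysin IF. HCI neurite count vs DMSO baseline.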

[13] = CCTE_Mundy_HCI_Cortical_Synap_Neur_Matur_CellBodySpotCount: CCTE's Synaptogenesis and Neurite Maturation Assay in rat cortical cells for Cell Body Spot Count, Mundy Lab (AID 2284223)
Method in brief: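 Primary rat cortical cultures, AraC added at DIV 5; dosed DIV 7 through DIV 12 […]. Fixed, stained for MAP2 and synaptophysin with Hoechst; cell body-associated synaptophysin puncta per neuron counted by high-content imaging, loss vs DMSO.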

[14] = TAMU_PeakParms_SingleDonor1434_Chronotropy: Texas A&M University (TAMU) 1.5-hr Human Induced Pluripotent Stem Cell (iPSC)-derived Cardiomyocytes Calcium (Ca+2) Flux Assay for Cardiotoxicity: Chronotropy (changes in peak frequency) (AID 2284217); conditions: actives raise or lower the signal
Method in brief: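 Beat rate, as mean Ca2+-flux peak frequency, was read from donor 1434 iPSC cardiomyocytes 90 min after exposure to 0.2–100 uM test chemical (0.5% DMSO). Wells that stopped beating were excluded; EC05 from bidirectional DMSO-referenced fitting.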

[15] = CCTE_Mundy_HCI_hN2_NOG_NeuriteCount: CCTE's Neurite Outgrowth Assay in human hN2 cells for Neurite Count, Mundy Lab (AID 2284219; active = hit-call score of the fitted dose curve at least 0.9, where 1 is the maximum)
Method in brief: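 In this morphology assay, hNP1-derived neurons received test chemical 2 h post-plating and were fixed two days later in warm paraformaldehyde/sucrose containing Hoechst 33342. Neurites, labelled by rabbit anti-βIII-tubulin (1:800) and Alexa Fluor-488 (1:500), were counted automatically.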

[16] = CCTE_Mundy_HCI_hN2_NOG_NeuriteLength: CCTE's Neurite Outgrowth Assay in human hN2 cells for Neurite Length, Mundy Lab (AID 2284220; active = hit-call score of the fitted dose curve at least 0.9, where 1 is the maximum)
Method in brief: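 Plate hNP1-derived neurons, then add chemical 2 h later as a 1/10 dilution. Stain with anti-βIII-tubulin then Alexa Fluor-488 secondary, and image automatically to measure neurite length.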

[17] = CCTE_Mundy_HCI_hN2_NOG_NeuronCount: CCTE's Neurite Outgrowth Assay in human hN2 cells for Neuron Count, Mundy Lab (AID 2284221; active = hit-call score of the fitted dose curve at least 0.9, where 1 is the maximum)
Method in brief: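 Read-out is the number of betaIII-tubulin-positive neurons imaged by automated high-content analysis, with DMSO as negative control.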

[18] = CCTE_Mundy_HCI_hNP1_Pro_ResponderAvgInten: CCTE's Proliferation Assay in human neuroprogenitor cells, Mundy Lab (AID 2284224; active = hit-call score of the fitted dose curve at least 0.9, where 1 is the maximum;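 note: human neural progenitor cells hNP1 derived from WA09 embryonic stem cells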)
Method in brief: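 Proliferation was scored as BrdU labelling intensity in human neural progenitors derived from WA09 embryonic cells, measured 26.25 hours after chemical dosing. Activity was fitted relative to DMSO.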

[19] = UKN2_HCS_IMR90_neural_migration: University of Konstanz (UKN) Leist Lab Neural Crest Cell Migration Assay in human induced IMR90 Pluripotent Stem Cells (UKN2) (AID 2284204); conditions: actives raise or lower the signal
Method in brief: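 High-content imaging of calcein-AM and Hoechst stained cells quantifies migration into a stopper-defined gap after 24 h compound exposure. Neural crest cells from IMR90 iPSC migrated 24 h in EGF/FGF N2-S medium before dosing; DMSO baseline.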

Measured: AC50

Clc1ccc(C(c2ccc(Cl)cc2)C(Cl)Cl)cc1
active: [1] 2.01 µM | [2] 3.89 µM

[Cl-].[Cl-].[Hg+2]
inactive: [1]
active: [2] 0.66 µM

[O-][Cl+]O
active: [3] 2.18 µM
not listed: [14] | [15] | [16] | [17] | [18] | [19]
inactive: all other assays above

CCCCCCCCn1sccc1=O
inactive: [14]

OCCOCCO
not listed: [14] | [19]
inactive: all other assays above

Clc1ccc(C(c2ccc(Cl)cc2)C(Cl)(Cl)Cl)cc1
active: [1] 971 nM and 2.52 µM | [2] 3 µM and 4.07 µM
inactive: [14]

Nc1cc(Cl)cc(C(=O)O)c1Cl
not listed: [3] | [4] | [5] | [14] | [18] | [19]
inactive: all other assays above

O=P(OCCCl)(OCCCl)OCCCl
inactive: [1] | [2] | [3] | [4] | [5] | [14]

ClC1=C(Cl)[C@]2(Cl)[C@H]3[C@H]([C@@H]4C=C[C@H]3C4)[C@@]1(Cl)C2(Cl)Cl
inactive: [14]
active: [1] 0.909 µM | [2] 1.99 µM

COC(=O)Nc1nc2ccccc2[nH]1
active: [1] 5.19 µM | [2] 5.11 µM | [3] 18.4 µM | [8] 12.5 µM | [9] 4.05 µM
not listed: [14] | [15] | [16] | [17]
inactive: all other assays above

CC(C)(O)c1cnn2c(-c3ccc(F)c(-c4c(F)cccc4C#N)c3)cnc2n1
active: [1] 0.191 µM
inactive: [2]

ClC1=C(Cl)C2(Cl)C3C(Cl)C=CC3C1(Cl)C2(Cl)Cl (stereo not given)
active: [1] 1.52 µM | [2] 1.97 µM | [7] 17.6 µM | [8] 22.5 µM | [9] 13.4 µM | [10] 10.5 µM | [11] 10.6 µM | [15] 5 µM | [16] 4.18 µM | [17] 2.86 µM | [12] 14.9 µM | [13] 12.4 µM | [18] 13.4 µM
inactive: [6] | [14]

C1=Cc2cccc3cccc1c23
active: [14] 50 µM
inactive: [1] | [2]
